Compound activity as filed in PubChem.
RT RNaseH block: inhibitors of HIV-1 reverse transcriptase RNase H | AID 565 | RT-RNase H RNA/DNA duplex cleavage, fluorescence | 65,000 compounds, 1.9% hits | inhibition, % at 10 µM; in the data active means inhibition above about 50%
RmlCD inh mix: RmlC/RmlD inhibition, mixture screen; RmlC/RmlD coupled enzyme inhibition, 384-well mixture HTS; inhibition, % at 5.5 µM; 110,000 compounds, 0.39% hits; AID 1532; in the data active means inhibition above about 30%, passing the limit was not always enough
RmlCD artifact: RmlC/RmlD fluorescence artifact, counter-screen. 360 compounds, 96% hits. calls only. shares compounds with RmlCD inh mix. AID 1696. RmlC/RmlD assay fluorescence artifact counter-screen; call rule not given here;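 further: compound alone with no enzyme and no substrates present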
An asterisk follows results filed as active; i = inactive; x = no result given; + = active, no number. Only a selection was taken, and hits are over-represented in it overall.

SMILES | RT RNaseH block | RmlCD inh mix | RmlCD artifact
CN(C)CCCNS(=O)(=O)c1ccc(N2CCC(c3ccc(Cl)cc3)=N2)cc1 | x | 93.2* | +
O=C(CCn1cccc1)NCc1ccc2c(c1)OCO2 | 5.5 | -10.1 | x
COc1ccc(C(=O)N/N=C/c2ccc3cccc(OCc4ccccc4)c3n2)cc1 | x | -68.7 | i
COc1ccc(-c2ccc(C#N)c(SCC(=O)Nc3sc4c(c3C#N)CCC4)n2)cc1 | x | -4.2 | x
CCc1nc2ccccc2c(C(=O)OCC(=O)NCCCN2CCCC2=O)c1C | -15.3 | x | x
CC1(C)[C@@H](O)CC[C@]2(C)C3C(O)C=C4[C@H]5C[C@@](C)(C(=O)O)CC[C@]5(C)CC[C@]4(C)[C@]3(C)CC[C@@H]12 (stereo partly specified) | x | 4.6 | x
Cc1c(Cl)c([N+](=O)[O-])nn1Cc1ccc(C(=O)N/N=C\c2cccc(Br)c2)o1 | x | -7.8 | x
CCCCn1c(=O)nc2n(-c3ccccc3)c3ccccc3cc-2c1=O | x | 37.1* | +
Cc1c(C)c2cc(Cl)c(O)c(CN3CCCCC3)c2oc1=O | -6.6 | 89.8* | +
CCOC(=O)Nc1ccc2c(CN3C(=O)NC4(CCCC4)C3=O)cc(=O)oc2c1 | 23.0 | 73.7* | +
COc1ccc(C(=O)c2ccc(OC)c(OC)c2)cc1OC | -36.7 | -12.2 | x
CC(C)OC(=O)c1c(N)n(CCCN2CCOCC2)c2nc3ccccc3nc12 | x | 37.5* | +
COC(=O)c1cc(=O)c2cccc(OC)c2[nH]1 | x | x | i
Nc1ccc2nc(-c3ccccc3)[nH]c2c1 | x | 100.0 | x
CCc1cc2c(CN3CCN(C)CC3)cc(=O)oc2cc1O | 0.0 | -1.9 | x
NC(=O)c1oc2ccccc2c1NC(=O)c1nc2ccccc2s1 | 4.9 | -5.1 | x
CCOc1ccc(-c2nn3c(-c4ccc(OC)cc4)nnc3s2)cc1 | -0.8 | x | x
CCc1cc2c(CN3CCN(CCO)CC3)cc(=O)oc2cc1O | -11.4 | 61.0* | +
O=C(O)c1cc2c(ccc3ccccc32)oc1=O | x | 82.1* | +
CCOC(=O)Nc1ccc2c(CN3C(=O)NC(CC)(CC)C3=O)cc(=O)oc2c1 | x | 38.5 | x
Cc1ccccc1NC(=S)NNC(=O)c1csc2c1CCC(C)C2 (stereo unspecified) | x | 10.1 | x
Cc1c(O)c(CN2CCCC2)cc2c1oc(=O)c1ccccc12 | -2.2 | 9.0 | x
COc1ccc(-c2nc(C#N)c(N3CCC(C(N)=O)CC3)o2)cc1OC | x | 40.7* | +
N#CC1=C2SCN(c3ccccc3)CN2C(=O)CC1c1cccs1 (stereo unspecified) | -5.3 | 1.3 | x
CCCCn1ccnc1C(=O)c1cccc(S(=O)(=O)N2CC(C)CC(C)C2)c1 (stereo unspecified) | x | -2.7 | x
SMILES | RT RNaseH block | RmlCD inh mix | RmlCD artifact
CC(C)Oc1ccc(NC(=O)c2ccncc2)cc1 | 0.7 | -11.2 | x
Cc1cc(C(=O)CSc2nnc(-c3cccs3)n2Cc2ccccc2)c(C)n1C | -47.2 | -12.9 | x
COc1ccc(OC)c(C(=O)CSc2nnc(-c3ccc(OC)c(OC)c3)o2)c1 | 4.7 | 6.9 | x
O=C(CCS(=O)(=O)c1cccc2nsnc12)NC1CCCCC1 | x | -2.9 | x
CCCCCn1c(=NC(C)=O)c(C#N)cc2c(=O)n3cccc(C)c3nc21 | 0.2 | x | x
Cc1ccc(C)c(NS(=O)(=O)c2cc(C(=O)Nc3ccccc3-c3ccccc3)ccc2Cl)c1 | x | 9.1 | x
CCCc1cc(=O)oc2c(CN3CCN(C)CC3)c(O)c(Cl)cc12 | -8.3 | 71.3* | +
O=C(CCCn1c(=O)[nH]c2ccsc2c1=O)N1CCN(c2ccccn2)CC1 | -4.7 | 70.0* | i
COc1ccc(C2NC(=O)c3sc4nc(C)c(C(C)=O)c(-c5ccc(Cl)cc5)c4c3N2)cc1 (stereo unspecified) | x | 51.6* | +
O=C(NCc1cccc(C(F)(F)F)c1)C1CC(c2ccc(C(F)(F)F)cc2)=NO1 (stereo unspecified) | x | -3.3 | x
O=C(NCCN1CCCCC1)c1ccc2c(c1)OCCO2 | -2.5 | 6.1 | x
CCN(CC(=O)N1CCCCCC1)S(=O)(=O)c1ccc(Cl)cc1 | -1.1 | -0.9 | x
CCCCc1cc(=O)oc2c(CN(CC)CC)c(O)c(Cl)cc12 | x | 85.4* | +
Cn1c(C(=O)NCc2ccccn2)cc2c(=O)n3ccccc3nc21 | -28.4 | 95.6* | +
COCCCNC(=O)CCCn1c(=O)c2ccccc2n(CC(=O)Nc2c(C)cc(C)cc2C)c1=O | -8.2 | x | x
C/C=C1\COC(C(=O)NCCCN2CCCC2=O)(C(F)(F)F)C=C1C=C(C)C (stereo unspecified) | x | -13.4 | x
CCOC(=O)CC(=O)CSc1nc2ccc(C)cc2cc1C#N | -3.0 | + | +
CCn1c(CNC(=O)c2ccc(OC)cc2)nnc1SCC(=O)c1ccccc1 | 4.1 | -8.6 | x
CCOC(=O)c1c(N)n(CCCOC(=O)c2ccco2)c2nc3ccccc3nc12 | -1.6 | 33.5* | +
COC(=O)C1=C(C(=O)OC)[C@@H]2N(C)c3ccc(OC)cc3[C@@]23C[C@@H](C(=O)OC)N(C(=O)COCc2ccccc2)C3=N1 | x | 7.1 | x
Cc1c(CCC(=O)O)c(=O)oc2cc(O)ccc12 | -5.6 | 128.3* | +
O=C(/C=C/c1ccccc1)N1CCN(c2ccc([N+](=O)[O-])c(N3CCOCC3)c2)CC1 | x | -11.2 | x
CCOC(=O)c1ccc(-n2c(N)c(C(=O)NCC3CCCO3)sc2=S)cc1 (stereo unspecified) | x | -9.0 | x
Nc1ccc2nc(-c3ccc(N)c(Cl)c3)[nH]c2c1 | x | 39.7* | +
O=S(=O)(c1ccc(N2CCC(c3ccc(Cl)cc3)=N2)cc1)N(CCO)CCO | x | 39.5* | +
SMILES | RT RNaseH block | RmlCD inh mix | RmlCD artifact
COc1ccc(-c2ccc(-c3noc(-c4ccccc4)n3)c(OC)n2)cc1 | 2.1 | -307.0 | x
CCCCN(C(=O)NC(=O)C1=C(N2CCOCC2)/C(=C/c2ccccc2)CC1)S(C)(=O)=O | -9.7 | x | x
Cc1csc(NC(=O)CSc2nnc(-c3ccoc3C)n2Cc2ccco2)n1 | -20.5 | -15.1 | x
CCOC(=O)CC(=O)CSc1nc(C)cc(C)c1C#N | x | 110.3* | +
Cc1nc(NC(=O)c2ccc(Cl)cc2)sc1-c1csc(Nc2cccc(F)c2)n1 | x | -1.7 | x
O=C(Nc1nccs1)C1CCCN1S(=O)(=O)c1ccc(F)cc1 (stereo unspecified) | -6.0 | -1.0 | x
CCCCc1cc(=O)oc2c(CN3CCCC3)c(O)c(Cl)cc12 | -9.0 | 124.0* | +
O=C(Nc1cccc(-c2cn3cccnc3n2)c1)c1ccc(Br)o1 | -3.4 | 54.6* | +
O=C1CCCc2[nH]nc(-c3cccnc3)c21 | 0.8 | 10.3 | x
CCOC(=O)CSc1nnc(CSc2nc3sc4c(c3c(=O)[nH]2)CCCC4)n1-c1ccccc1 | x | 8.9 | x
Nc1cc(-c2nc3ncccc3o2)ccc1Cl | x | 44.5 | x
CC(C)(C)N1[C@@H](CC(=O)O)c2cc(C(F)(F)F)ccc2S1(=O)=O | x | 5.2 | x
O=C(O)C1C2C=CC(O2)C1C(=O)Nc1ccc(S(=O)(=O)N2CCc3ccccc32)cc1 (stereo unspecified) | -14.1 | 5.0 | x
COC(=O)c1nn(-c2ccc3c(c2)CCN3C(C)=O)cc1O | x | 41.0* | +
Cc1nn(-c2ccc(F)cc2)c2sc(C(=O)OC3CCOC3=O)cc12 (stereo unspecified) | -29.1 | 47.4* | +
CN(C)CCNC(=O)c1cc2c(s1)-c1ccccc1OC2 | x | 160.6* | +
CCc1nnc(NC(=O)C2Cc3ccccc3CN2S(=O)(=O)c2ccc(C)cc2)s1 (stereo unspecified) | x | -12.2 | x
CC(C)OCCCN1C=C2C(=O)C(C)(OC(=O)CCc3ccccc3)C(=O)C=C2C=C1c1ccc(C#N)cc1 (stereo unspecified) | x | 8.4 | x
O=C(c1cc2c(ccc3ccccc32)oc1=O)N1CCCC1 | x | 2.9 | x
COc1ccc(C2C=C(c3ccccc3)Nc3nc(CCCO)nn32)cc1 (stereo unspecified) | 6.5 | 23.9 | x
Cc1cc(-c2nc3ncccc3o2)ccc1N | -5.0 | 68.8* | +
Cc1cc(O)c(C(C)C)cc1NS(=O)(=O)c1ccccc1 | 16.6 | -2.5 | x
CC1CCc2cc(F)ccc2N1C(=O)c1ccc2c(c1)OCO2 (stereo unspecified) | -4.4 | -12.6 | x
CC(=Nc1ccc(C)c(C)c1)C1=C(O)CSC1=O | -8.4 | -14.8 | x
